# Data from PubChem BioAssay (EPA / NIEHS).
# Values joined by “and” are separate entries in the source; they are usually repeats but may differ in a detail not shown here. Equal values may be shown once. Active and inactive are the calls of the source. The calls were made as follows: active = hit-call score of the fitted dose curve at least 0.9, where 1 is the maximum; inconclusive = response in the unintended direction; inactive = score below 0.9.
# System: rat CYP2B1, gene 24300
# Assay: NVS_ADME_rCYP2B1: NovaScreen (NVS) CYP450-related Enzyme Activity (ADME) Assay for rat CYP2B1 (AID 2283117)
# Protocol: NVS_ADME_rCYP2B1 is a biochemical, single-readout assay that uses extracted gene-proteins in a cell-free assay. Measurements were taken 0.75 hour after chemical dosing in a 96-well plate.NVS_ADME_rCYP2B1 is one of one assay component(s) measured or calculated from the NVS_ADME_rCYP2B1 assay. It is designed to make measurements of enzyme activity, a form of enzyme reporter, as detected with fluorescence intensity signals by Fluorescence technology.Data from the assay component NVS_ADME_rCYP2B1 was analyzed into 1 assay endpoint. This assay endpoint, NVS_ADME_rCYP2B1, was analyzed in the positive analysis fitting direction relative to Acetonitrile as the negative control and baseline of activity. Using a type of enzyme reporter, loss-of-signal activity can be used to understand changes in the enzymatic activity as they relate to the gene Cyp2b1. Furthermore, this assay endpoint can be referred to as a primary readout, because this assay has produced multiple assay endpoints where this one serves a enzymatic activity function. To generalize the intended target to other relatable targets, this assay endpoint is annotated to the cyp intended target family, where the subfamily is xenobiotic metabolism.
# Binding assays used specific radioligands (tritiated, iodinated) with non-radioactive competitive displacement ligands in agonist or antagonist protocols (as indicated) and various reference compounds and inhibitors to titrate specific binding to receptors and transporters. Most enzyme assays (CYPs, kinases, phosphatases, proteases, HDACs) used recombinant protein and specific substrates (fluorescence mostly, some colorimetric and radioactive) and inhibitors, followed by a biochemical separation of substrate and product. All assays for the biochemical HTS were initially run in duplicate at a single concentration (10 uM for CYP450 assays and 25 uM for all others). Assay-chemical combinations meeting a pre-defined threshold (e.g., 30% inhibition and other criteria defined below) were then run in singleton concentration-response format with maximum concentration of 20 uM for CYPs and 50 uM for all others. Each assay was run with positive and negative controls, and concurrent controls on every plate. The follow-up (secondary) screen tested active chemical-pairs in concentration series, as well as a few additional assays not tested in the primary screen, some selected negative inactives, and several cases re-run in the concentration series for confirmatory purposes.
Compound,outcome,AC50
N#Cc1c(Cl)cccc1Cl,inactive,–
COP(=S)(OC)SCn1nnc2ccccc2c1=O,–,3.35 µM (active)
CCCN(CC)CC1COC2(CCC(C(C)(C)C)CC2)O1 (stereo unspecified),inactive,–
CC(C)(C)C(=O)C(Oc1ccc(Cl)cc1)n1cncn1 (stereo unspecified),–,549 nM (active) and 1.69 µM (active)
CCCCC(O)(Cn1cncn1)c1ccc(Cl)cc1Cl (stereo unspecified),–,0.0547 µM (active)
CCCCC(C#N)(Cn1cncn1)c1ccc(Cl)cc1 (stereo unspecified),–,1.64 µM (active)
CC(C)C1(C)N=C(c2ncccc2C(=O)O)NC1=O (stereo unspecified),inactive,–
CCNP(=S)(OC)O/C(C)=C/C(=O)OC(C)C (stereo unspecified),–,1.45 µM (active)
CC1(C)CCC(=Cc2ccc(Cl)cc2)C1(O)Cn1cncn1 (stereo unspecified),–,1.84 µM (active)
CCNC(=O)NC(=O)C(C#N)=NOC,inactive,–
COP(=S)(OC)Oc1ccc([N+](=O)[O-])c(C)c1,–,1.17 µM (active)
